{"source": "PubChem BioAssay (NCATS)", "note": "Records with an inconclusive call do not appear. The source made the active and inactive calls. Calls come from the whole dose curve; as a rule, active = well fitted cell-killing curve with a large enough effect; inconclusive = small, poorly fitted or top-dose-only effect; inactive = flat fitted curve, though single readings scatter. Note: nearly all actives have a fitted effect of over 55% in size.", "data": [{"assay": "Cell Viability - LYMP2-013 (AID 970); note: potency is the fitted concentration of half-maximal effect;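 for activity change, negative = cytotoxic: 0% = DMSO only and full inhibition = tetraoctylammonium bromide control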", "conditions": "LYMP2-013 lymphoblastoid cells viability; series mostly up to 92.2 µM; activity change, negative = cytotoxic: at the top concentration", "method_in_brief": "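Human lymphoblastoid cells, 2500/well, were preincubated 5 hr at 37 C, then treated with compounds for 24 hr at 37 C in complete medium. Intracellular ATP was read by CellTiter-Glo luminescence; AC50 from Hill-equation fits of concentration-response data.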", "values": [{"smiles": "CCNc1nc(Cl)nc(NC(C)C)n1", "activity change, negative = cytotoxic": "-3.78% (inactive)"}, {"smiles": "ClC1=C(Cl)C2(Cl)C3C4CC(C5OC45)C3C1(Cl)C2(Cl)Cl", "note": "(stereo not given)", "Potency": "39.8 µM (active)"}, {"smiles": "ClC(Cl)=C(c1ccc(Cl)cc1)c1ccc(Cl)cc1", "Potency": "inactive"}, {"smiles": "O=C(O)COc1ccc(Cl)cc1Cl", "Potency": "inactive"}, {"smiles": "COC(=O)NC(=S)Nc1ccccc1NC(=S)NC(=O)OC", "activity change, negative = cytotoxic": "-2.9% (inactive)"}, {"smiles": "C/C=C/c1ccc2c(c1)OCO2", "activity change, negative = cytotoxic": "-1.86% (inactive)"}, {"smiles": "COP(=S)(OC)Oc1ccc([N+](=O)[O-])cc1", "activity change, negative = cytotoxic": "1.28% (inactive)"}, {"smiles": "C=CCc1ccc(OC)cc1", "activity change, negative = cytotoxic": "1.15% (inactive)"}, {"smiles": "CNC(=O)O/N=C/C(C)(C)SC", "activity change, negative = cytotoxic": "-13% (inactive)"}]}, {"assay": "Cell Viability - LYMP2-015 (AID 971); note: potency is the fitted concentration of half-maximal effect;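 for activity change, negative = lower viability: 0% = DMSO only and full effect = 92 µM tetraoctylammonium bromide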", "conditions": "LYMP2-015 lymphoblastoid cell viability; series mostly up to 92.2 µM; activity change, negative = lower viability: at the top concentration", "method_in_brief": "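Human lymphoblastoid cells (2500/well) in complete medium were preincubated 5 hr at 37 C, then compound-treated 24 hr at 37 C. Intracellular ATP was read by CellTiter-Glo luminescence after 30 min at room temperature; AC50 came from Hill-equation concentration-response fits.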", "values": [{"smiles": "CCNc1nc(Cl)nc(NC(C)C)n1", "activity change, negative = lower viability": "-12.3% (inactive)"}, {"smiles": "ClC1=C(Cl)C2(Cl)C3C4CC(C5OC45)C3C1(Cl)C2(Cl)Cl", "note": "(stereo not given)", "Potency": "39.8 µM (active)"}, {"smiles": "ClC(Cl)=C(c1ccc(Cl)cc1)c1ccc(Cl)cc1", "Potency": "inactive"}, {"smiles": "O=C(O)COc1ccc(Cl)cc1Cl", "Potency": "inactive"}, {"smiles": "COC(=O)NC(=S)Nc1ccccc1NC(=S)NC(=O)OC", "activity change, negative = lower viability": "-9.68% (inactive)"}, {"smiles": "C/C=C/c1ccc2c(c1)OCO2", "activity change, negative = lower viability": "-3.28% (inactive)"}, {"smiles": "COP(=S)(OC)Oc1ccc([N+](=O)[O-])cc1", "activity change, negative = lower viability": "-7.68% (inactive)"}, {"smiles": "O=S1OCC2C(CO1)C1(Cl)C(Cl)=C(Cl)C2(Cl)C1(Cl)Cl", "note": "(stereo not given)", "activity change, negative = lower viability": "-21.2% (inactive)"}, {"smiles": "C=CCc1ccc(OC)cc1", "activity change, negative = lower viability": "3.99% (inactive)"}, {"smiles": "CNC(=O)O/N=C/C(C)(C)SC", "activity change, negative = lower viability": "-25.2% (inactive)"}, {"smiles": "CCc1cccc(CC)c1N(COC)C(=O)CCl", "Potency": "50.1 µM (active)"}]}, {"assay": "Cell Viability - LYMP2-017 (AID 972); note: potency is the fitted concentration of half-maximal effect; for activity change, negative = cytotoxicity: % is set by controls: 0 for no effect and ±100 for the full control effect", "conditions": "LYMP2-017 lymphoblastoid cell viability; series mostly up to 92.2 µM; activity change, negative = cytotoxicity: at the top concentration", "method_in_brief": "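Human lymphoblastoid cells (2500/well) were seeded in complete medium, held 5 hr at 37 C, then exposed to compounds for 24 hr at 37 C. Intracellular ATP was read by CellTiter-Glo luminescence after 30 min at room temperature, with AC50 values from Hill-equation fits.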", "values": [{"smiles": "CCNc1nc(Cl)nc(NC(C)C)n1", "activity change, negative = cytotoxicity": "-0.228% (inactive)"}, {"smiles": "CCOCN(C(=O)CCl)c1c(C)cccc1CC", "Potency": "50.1 µM (active)"}, {"smiles": "ClC(Cl)=C(c1ccc(Cl)cc1)c1ccc(Cl)cc1", "Potency": "inactive"}, {"smiles": "O=C(O)COc1ccc(Cl)cc1Cl", "Potency": "inactive"}, {"smiles": "COC(=O)NC(=S)Nc1ccccc1NC(=S)NC(=O)OC", "activity change, negative = cytotoxicity": "-5.66% (inactive)"}, {"smiles": "C/C=C/c1ccc2c(c1)OCO2", "activity change, negative = cytotoxicity": "9% (inactive)"}, {"smiles": "COP(=S)(OC)Oc1ccc([N+](=O)[O-])cc1", "activity change, negative = cytotoxicity": "-0.766% (inactive)"}, {"smiles": "C=CCc1ccc(OC)cc1", "activity change, negative = cytotoxicity": "-4.82% (inactive)"}, {"smiles": "CNC(=O)O/N=C/C(C)(C)SC", "activity change, negative = cytotoxicity": "-24% (inactive)"}]}, {"assay": "Cell Viability - LYMP2-019 (AID 973);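 note: 0% = DMSO alone and full effect = 92 µM tetraoctylammonium bromide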", "conditions": "LYMP2-019 lymphoblastoid cell line viability; series mostly up to 92.2 µM; activity change, negative = cytotoxicity: at the top concentration", "method_in_brief": "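Human lymphoblastoid cells were seeded at 2500 cells/well, preincubated 5 hr at 37 C, then exposed to compounds for 24 hr at 37 C in complete medium. Intracellular ATP was measured by CellTiter-Glo luminescence; AC50 from Hill fits.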", "values": [{"smiles": "CCNc1nc(Cl)nc(NC(C)C)n1", "activity change, negative = cytotoxicity": "-5.77% (inactive)"}, {"smiles": "ClC(Cl)=C(c1ccc(Cl)cc1)c1ccc(Cl)cc1", "Potency": "inactive"}, {"smiles": "O=C(O)COc1ccc(Cl)cc1Cl", "Potency": "inactive"}, {"smiles": "C/C=C/c1ccc2c(c1)OCO2", "activity change, negative = cytotoxicity": "-20.7% (inactive)"}, {"smiles": "O=S1OCC2C(CO1)C1(Cl)C(Cl)=C(Cl)C2(Cl)C1(Cl)Cl", "note": "(stereo not given)", "activity change, negative = cytotoxicity": "-18% (inactive)"}, {"smiles": "C=CCc1ccc(OC)cc1", "activity change, negative = cytotoxicity": "1.43% (inactive)"}]}]}
